The campaign covered roughly 360,000 compounds. About 10,000 (2.8%) were called active. Not shown: some 4% with an inconclusive outcome. Many of the other results were omitted from the sample, so actives are more common in it than they were. Values without a mark were called inactive. Calls follow the shape of the dose curve; as a rule, active = well fitted inhibition curve with a large enough effect; inconclusive = small, poorly fitted or top-dose-only effect; inactive = flat fitted curve, though single readings scatter.
% is scaled to controls: 0 for no effect and ±100 for the full control effect; potency is read from the fitted curve at half-maximal effect.

Sequence of Serine/threonine-protein kinase PLK1 (Homo sapiens) (P53350 whole entry, looked up, the tested form may be a part): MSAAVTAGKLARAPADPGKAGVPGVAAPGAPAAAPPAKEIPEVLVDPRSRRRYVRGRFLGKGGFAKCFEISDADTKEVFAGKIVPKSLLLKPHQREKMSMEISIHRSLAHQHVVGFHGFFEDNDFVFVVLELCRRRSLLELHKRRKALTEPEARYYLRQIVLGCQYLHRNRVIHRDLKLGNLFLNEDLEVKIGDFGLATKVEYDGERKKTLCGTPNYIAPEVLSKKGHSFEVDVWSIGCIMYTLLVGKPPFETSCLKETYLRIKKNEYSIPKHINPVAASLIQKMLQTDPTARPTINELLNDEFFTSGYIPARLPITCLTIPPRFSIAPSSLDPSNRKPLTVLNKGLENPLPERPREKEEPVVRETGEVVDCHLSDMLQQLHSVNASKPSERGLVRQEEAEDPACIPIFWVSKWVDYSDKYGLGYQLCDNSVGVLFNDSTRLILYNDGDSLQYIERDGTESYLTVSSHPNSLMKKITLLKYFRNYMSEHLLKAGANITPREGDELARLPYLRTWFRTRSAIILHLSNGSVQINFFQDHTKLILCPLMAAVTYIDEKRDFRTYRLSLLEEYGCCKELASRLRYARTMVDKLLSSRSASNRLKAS

This experiment has as its target Serine/threonine-protein kinase PLK1 (Homo sapiens) (UniProt P53350). Briefly: qHTS for Inhibitors of PLK1-PDB (polo-like kinase 1 - polo-box domain): Primary Screen. Also: nearly all actives have a fitted effect of over 65% in size. As to max response, negative = inhibition: series mostly up to about 57 µM. The following applies: Plk1 PBD binding of FITC phosphopeptide, fluorescence polarization. (In general: Quantitative high-throughput screening tests each substance at several concentrations.)
For `COc1ccc(COC[C@H](CC(C)C)N2CCN(C(=O)c3cccc(C(F)(F)F)c3)CCC2=O)cc1`, the max response, negative = inhibition is -20.7%.

Regarding `CNC[C@H]1OCc2cnnn2CCCC(=O)N([C@H](C)CO)C[C@@H]1C`, the max response, negative = inhibition is -6.68%.

`O=C(Nc1cccc([N+](=O)[O-])c1)Nn1cnnc1`: the max response, negative = inhibition was -2.87%.

Turning to `COc1ccc(-c2ccc(CN3C(CC(C)C)C(=O)N(Cc4cn(CC5CCCCC5)nn4)CCS3(=O)=O)cc2)cn1` (stereo not given), the max response, negative = inhibition was -1.42%.

Turning to `O=C(CNc1ccc(F)cc1F)NC(=O)NCc1ccco1`, the max response, negative = inhibition was -20.1%.

For the molecule `Cc1no[n+]([O-])c1COc1ccccc1/C=C1\NC(=S)NC1=O`, the max response, negative = inhibition is -11.5%.

On to `CN(C)C(=O)N=NC(=O)N(C)C`, for which the Potency was 1.89 µM (active).

In the case of `COCCNC(=O)C1C(=O)Nc2ccccc2C(=O)N1c1ccc2c(c1)OCCO2` (stereo not given), the max response, negative = inhibition is -3.12%.

Take `O=C(Nc1ccccc1-c1ccccc1)c1ccccc1[N+](=O)[O-]`: the max response, negative = inhibition was -3.58%.

As for `O=C(CCC(=O)OCc1ccc(Cl)cc1)Nc1ccccc1`, the max response, negative = inhibition was -4.01%.

As for `CCN(CC)CCCC(C)n1c2nc(=O)[nH]c(=O)c-2nc2cc(Cl)ccc21` (stereo not given), the Potency is 0.752 µM (active).

Consider `CN1CCN(c2ccc(NC(=O)c3ccc4c(c3)[nH]c(=O)n4Cc3ccc(F)cc3)cc2)CC1`, for which the max response, negative = inhibition was -2.57%.

In the case of `Cc1cccc(C)c1NC(=O)C(c1cccc(F)c1)N1CCN(C)CC1` (stereo not given), the max response, negative = inhibition is -7.61%.

As to `COc1ccc(-c2ccc(CN3C(C(C)C)C(=O)N(Cc4cn(CC5CCCCC5)nn4)CCS3(=O)=O)cc2)cn1` (stereo not given), the max response, negative = inhibition was -14.8%.

Consider `CC1=C(C(=O)N(C(C)C)C(C)C)CC(CC(=O)NCC2CCCCC2)C(=O)N1Cc1ccccc1` (stereo not given), for which the max response, negative = inhibition was -4.13%.

In the case of `CN(C)c1cc(-c2ccc(F)cc2)oc(=O)c1Cl`, the max response, negative = inhibition was -4.6%.

Take `CCc1c(C)sc(NC(=O)c2cccs2)c1C(N)=O`: the Potency was 4.74 µM (active).

For the molecule `O=C(Nc1nnc([C@H]2C[C@H](O)[C@@H](CO)O2)s1)c1cccc(Cl)c1`, the max response, negative = inhibition was -11.4%.

As to `CCCOc1ccc(Cn2c(O)cc(=O)[nH]c2=O)cc1`, the max response, negative = inhibition was -26.3%.

Turning to `CCOC(=O)C1C(C)C(C(C)(C)C)N(S(=O)(=O)c2ccc(C)cc2)C1c1ccccc1` (stereo not given), the max response, negative = inhibition is -10.1%.

Regarding `COc1ccc(S(=O)(=O)N(C)C)cc1NC(=O)CSc1ncccn1`, the Potency was 15 µM (active).

Take `CC(=O)NS(=O)(=O)c1ccc(NC(=O)/C=C/c2ccccc2Cl)cc1`: the Potency is 29.9 µM (active).

For the molecule `O=C(Nc1ccc(S(=O)(=O)Nc2ccccn2)cc1)c1ccccc1`, the max response, negative = inhibition is -2.45%.

Take `COc1ccc(NC(=O)C(c2ccncc2)n2c(=O)c(-c3cc4ccccc4[nH]3)nc3ccccc32)cc1` (stereo not given): the max response, negative = inhibition was 12.4%.

Turning to `CC1CCCC(NC(=O)COC(=O)c2ccccc2C(=O)N(C)C2CCCCC2)C1C` (stereo not given), the max response, negative = inhibition was -13.1%.

As for `CCOC(=O)c1cnc(SCC(=O)Nc2cccc(OC)c2)nc1N`, the max response, negative = inhibition is -5.18%.

`C[C@H]1Cn2cnc(C(=O)N[C@@H](Cc3c[nH]c4ccccc34)C(=O)OC(C)(C)C)c2C(=O)N1`: the max response, negative = inhibition was -0.575%.

With `Cc1ccc(-c2c(N)nc3ncccn23)cc1`, the max response, negative = inhibition was 2.55%.

With `CCc1noc(C)c1C(=O)OCC(=O)c1ccc(NC(=O)CC(C)C)cc1`, the max response, negative = inhibition was -8.24%.

Take `O=C(Cn1cnc2c(OCc3ccccc3)ncnc21)NCc1nc2ccccc2[nH]1`: the Potency is 21.2 µM (active).

As for `CSc1sc(C(=O)NC(=O)NCc2cccnc2)c(C)c1-c1ccon1`, the max response, negative = inhibition was -0.192%.

Take `CN1OC[C@@H]2CN(C(=O)C(C)(C)C)[C@H](c3ccc(-n4ccnc4)cc3)C[C@@H]21`: the max response, negative = inhibition is -0.5%.

Take `Cc1ccc(Cn2c(C)c(C(=O)NCc3ccccc3C(F)(F)F)sc2=O)cc1`: the max response, negative = inhibition was -12.2%.

`COc1ccc(CCNC(=O)COC(=O)c2cc(=O)c3ccccc3o2)cc1`: the max response, negative = inhibition is -2.93%.

With `CCSc1nc(O)c(C(c2cccc(OC)c2)c2c(O)nc(SCC)[nH]c2=O)c(=O)[nH]1`, the max response, negative = inhibition was -21.7%.

On to `O=C(COC(=O)c1ccc(S(=O)(=O)N2CCCCCC2)cc1)Nc1ccccc1C(F)(F)F`, for which the max response, negative = inhibition was -1.71%.

Consider `CCOc1ncccc1C(=O)Nc1ccc(S(=O)(=O)Nc2nc(C)cc(C)n2)cc1`, for which the max response, negative = inhibition is 0.589%.

With `CCC1OC(C2CC2)CC2=C1C(=O)OC(C)(C)O2` (stereo not given), the max response, negative = inhibition is -2.05%.

`COc1ccc(CNC(=O)COC(=O)C(CCSC)N2C(=O)c3ccccc3C2=O)cc1` (stereo not given): the max response, negative = inhibition is -13.1%.

For the molecule `OCC1OC(n2cnc3c(N4CCCC4)ncnc32)C(O)C1O` (stereo not given), the max response, negative = inhibition is -0.393%.

As to `Cc1noc(C)c1S(=O)(=O)N(C)C[C@H]1OCCCC[C@@H](C)Oc2ccc(NC(=O)CCCN(C)C)cc2C(=O)N([C@H](C)CO)C[C@@H]1C`, the max response, negative = inhibition is -12.6%.

For `CC1(C)CC(=O)C=C(c2ccc(COC(=O)c3cc(F)cc(F)c3)cc2)C1=O`, the max response, negative = inhibition is -3.92%.

On to `CC(CCc1ccccc1)NC(=O)c1ccc(Br)o1` (stereo not given), for which the max response, negative = inhibition was -7.05%.

Take `CCc1nnc(NS(=O)(=O)c2ccc(NC(=O)c3cccc(OC(F)(F)C(F)F)c3)cc2)s1`: the max response, negative = inhibition is -23.6%.

For the molecule `Cc1ccc(S(=O)(=O)N(CCc2ccccc2)c2ccc3c(c2)C2CC3CCN2C(=O)OCc2ccccc2)cc1` (stereo not given), the max response, negative = inhibition is -9.82%.

With `Cc1ccc(C(=O)N2CCCCCC2)cc1Br`, the Potency is 26.7 µM (active).

Consider `Cc1ccccc1S(=O)(=O)NC(=O)C1(C)CCN1C(=O)C1(c2ccccc2)CCCC1` (stereo not given), for which the max response, negative = inhibition was 2.57%.

Regarding `CC(C)c1ccc(CC(=O)N2CCC2(C)C(=O)NS(=O)(=O)c2ccc(C(C)(C)C)cc2)cc1` (stereo not given), the max response, negative = inhibition was -5.51%.

Regarding `N#CCCC(C#N)(c1cccnc1)N1CCOCC1` (stereo not given), the max response, negative = inhibition is -8.09%.

As to `C[C@H](CO)N1C[C@H](C)[C@H](CN(C)C(=O)c2ccncc2)OCc2ccccc2-c2c(n(C)c3ccccc23)C1=O`, the max response, negative = inhibition was -5.78%.

Regarding `COc1ccccc1CNc1nc(Nc2ccccc2Cl)c2sccc2n1`, the max response, negative = inhibition was 5.05%.

For the molecule `CC(C)N1CCc2c(sc(NC(=O)Cc3ccccc3)c2C#N)C1`, the max response, negative = inhibition is -26%.

Turning to `CCOC(=O)[C@]12CCCC=C1N(CCC1=CCCCC1)C(=O)[C@H](CC(=O)N1CCN(C(=O)c3ccco3)CC1)C2`, the max response, negative = inhibition is -19.8%.

Turning to `O=C(CSc1nnc(-c2ccccn2)n1-c1ccccc1)Nc1ccc2c(c1)OCO2`, the max response, negative = inhibition is -6.44%.

For the molecule `CCOc1ccc(-n2c(N)c(C(=O)NCC3CCCO3)sc2=S)cc1` (stereo not given), the Potency was 23.8 µM (active).

`COc1cc(NC(=O)C2=C(C)OCCS2)c(Cl)cc1C(=O)NCCCN1CCCC(C)C1` (stereo not given): the max response, negative = inhibition is -4.33%.

Turning to `COc1ccc(NC(=O)COC(=O)C2COc3ccccc3O2)cc1` (stereo not given), the max response, negative = inhibition is -3.22%.

Turning to `O=C1/C(=C\c2ccc([N+](=O)[O-])cc2)CS(=O)(=O)C/C1=C/c1ccc([N+](=O)[O-])cc1`, the Potency was 4.23 µM (active).

Consider `COC(=O)C(Cc1c[nH]c2ccccc12)NC(=O)CCNC(=O)c1ccco1` (stereo not given), for which the max response, negative = inhibition is 3.99%.

`Cc1cccc(NC(=O)c2cc(S(=O)(=O)N3CCC4(CC3)OCCO4)ccc2F)c1`: the Potency was 26.7 µM (active).

`CCN(CC)S(=O)(=O)c1ccc(N(C)Cc2cccc(OC)c2OC)nc1`: the max response, negative = inhibition is -1.33%.

In the case of `C=CCn1c(SCCOc2ccc(OC)cc2)nnc1C(NC(=O)c1ccc(OC)cc1)C(C)C` (stereo not given), the max response, negative = inhibition is -13.7%.

Take `CNC(=S)Nc1ccc([N+](=O)[O-])cc1`: the max response, negative = inhibition is -17.5%.

Regarding `CN(C)CCn1c(=S)[nH]c2ccc(Cl)cc2c1=O`, the max response, negative = inhibition was -5.51%.

As for `CCCOC(=O)c1ccc(N2C(=O)c3ccccc3C2=O)cc1`, the max response, negative = inhibition was -2.78%.

As to `O=c1oc2cc(O)ccc2cc1-c1ccc(F)cc1`, the Potency was 3.36 µM (active).

In the case of `Cc1nc(Cl)c(C#N)c2c1CCCC2`, the max response, negative = inhibition is -17.7%.

For the molecule `CC(C)Sc1nnc([C@H](Cc2ccccc2)NC(=O)OC(C)(C)C)o1`, the Potency was 23.8 µM (active).

Regarding `CC(=O)Nc1ccc(S(=O)(=O)NCCc2ccccc2)cc1`, the max response, negative = inhibition was 0.463%.

On to `CC(C)c1ccc(OCC(O)Cn2cnc3ccccc32)cc1` (stereo not given), for which the max response, negative = inhibition is -4.3%.

For the molecule `CSCCC(NC(=O)COc1ccccc1)C(=O)N1CCN(c2cccc(C(F)(F)F)c2)CC1` (stereo not given), the max response, negative = inhibition is 10.8%.

As to `COc1ccc(N2c3ccccc3CN(Cc3ccccc3)[C@@H](C)[C@H]2Cc2ccc(-c3ccccc3)cc2)cc1`, the max response, negative = inhibition was 3.32%.

Consider `C/C(=N\Nc1cccc(C(=O)O)c1)c1ccc2c(c1)Nc1ccccc1S2`, for which the Potency was 26.7 µM (active).

As for `Cc1[nH]c2ccccc2c1C(=O)C(=O)NCc1nnnn1-c1cccc(F)c1`, the max response, negative = inhibition was -8.15%.

`O=C1CCCc2nn(-c3ccccc3)nc21`: the max response, negative = inhibition is -8.07%.

For the molecule `CCOC(=O)c1c(Cc2ccc(Cl)cc2)c[nH]c1C`, the max response, negative = inhibition was -3.47%.

`COC(=O)[C@@]12C[C@@H](CC(=O)NCCCCc3ccccc3)C(=O)N(CCc3ccc(OC)c(OC)c3)C1=CCC(C)(C)C2`: the max response, negative = inhibition is -6.86%.

With `CCc1ccccc1NC(=O)CSc1nnc([C@@H](NC(=O)OC(C)(C)C)C(C)CC)o1` (stereo not given in full), the max response, negative = inhibition was -15.7%.

Regarding `Cc1ccc(Sc2ccc(NC(=O)c3ccc(F)cc3)cc2C#N)cc1`, the max response, negative = inhibition was -2.21%.

Regarding `Cc1ccccc1-c1csc(C(O)c2cccc(Cl)c2)n1` (stereo not given), the max response, negative = inhibition was -10.6%.

`O=C(Cn1nnc(N2CCCCC2)n1)c1ccc(Cl)c(Cl)c1`: the max response, negative = inhibition was -14.1%.

For `CCN1CCN(C(c2cccnc2)c2cc(Cl)c3cccnc3c2O)CC1` (stereo not given), the Potency is 10.6 µM (active).

As to `COc1ccccc1N1CCN(c2ncnc3sc(C)c(-c4ccccc4)c23)CC1`, the max response, negative = inhibition was 8.83%.

`CC12CN(Cc3ccccc3)CC(C)(CN(Cc3ccccc3)C1)C2=NO`: the Potency is 5.32 µM (active).

In the case of `COc1cc(C(=O)N2CCOC23CCN(Cc2ccccc2)CC3)cc(OC)c1OC`, the max response, negative = inhibition was 1.8%.

With `Cc1ccoc1C(=O)Nc1cccc(Oc2ccccc2)c1`, the Potency is 29.9 µM (active).

As to `NS(=O)(=O)c1ccc(NC(=S)NNC(=O)c2cccs2)cc1`, the Potency is 29.9 µM (active).

On to `CCc1ccc(NC(=O)Cn2ncn3c(cc4ccccc43)c2=O)cc1`, for which the Potency is 15 µM (active).

Consider `CC(C)(C)NC(=O)NC(=O)COC(=O)Cn1c(C(F)(F)F)nc2ccccc21`, for which the max response, negative = inhibition was -11.6%.

`CCOc1ccc(/C=N/NC(=O)CSc2ccccn2)cc1O`: the max response, negative = inhibition is -2.2%.

The record behind these values is PubChem BioAssay AID720504 (National Center for Advancing Translational Sciences (NCATS), 2013).
